# DT40 TDP1 no CPT – qHTS for Inhibitors of human tyrosyl-DNA phosphodiesterase 1 (TDP1): qHTS in cells in absence of CPT. Potency, µM (series often up to 46.2 µM), inactives show at the top dose activity change, negative = growth inhibition, usual class: inhibitors. DT40 Tdp1-/- hTDP1 cells, no CPT, ATP luminescence, 48 h. 15% of 420,000 active; note: potency is the fitted concentration of half-maximal effect; % is set by controls: 0 for no effect and ±100 for the full control effect; nearly all actives have a fitted effect of over 55% in size
#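 Cells were dispensed at 400 per well, compounds added by pin tool, plates incubated ≥48 hr at 37 °C, then CellTiter-Glo added for 30 min at room temperature before luminescence reading. Line: DT40 Tdp1-/- complemented with hTDP1; camptothecin omitted.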
# TDP1 cell CPT – DT40-hTDP1 cell growth loss with CPT; chicken DT40 Tdp1-/-;hTDP1 cells + 20 nM CPT, ATP luminescence, 48 h; 12% of 420,000 active; Potency, µM (doses to about 46.2 µM), for the others: at the top dose activity change, negative = growth inhibition, actives largely listed as inhibitors; AID 686979; note: potency is the fitted concentration of half-maximal effect; % is set by controls: 0 for no effect and ±100 for the full control effect; nearly all actives have a fitted effect of over 55% in size
#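 Chicken DT40 Tdp1-/- cells complemented with human TDP1, 400 cells/well, exposed to compounds plus 20 nM camptothecin for at least 48 h at 37 C; viability read as ATP content by CellTiter-Glo luminescence.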
# SW480 rereplic – inducers of DNA re-replication in SW480 colon cancer cells; SW480 DNA re-replication, Hoechst DNA content imaging, 48 h; Potency, µM (highest dose often 46.1 µM), without a hit: at the top dose re-replication activation, usual class: activators; 1.8% of 340,000 active; AID 624297; note: potency is the fitted concentration of half-maximal effect; % of control where 0% means no effect; nearly all actives have a fitted effect of over 55% in size
#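 Cells (250 per well) received 23 nL compound or DMSO by pin tool and were kept 48 hr at 37 C, 5% CO2. Nuclei were then stained with Hoechst for 40 min and scanned for DNA content.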
# MCF10A rereplic – induces DNA re-replication in MCF 10a normal breast cells; MCF 10A DNA re-replication, Hoechst nuclear intensity, 48 h; Potency, µM (series often up to 46.1 µM), without a hit: top-dose activity, positive = re-replication, most hits filed as activators; 2.9% of 350,000 active; AID 624296; note: potency is the fitted concentration of half-maximal effect; % of control where 0% means no effect; nearly all actives have a fitted effect of over 50% in size
# IL1B secr inh – inhibitors of inflammasome signaling (IL-1 beta secretion); AID 743279; activity change, % at 57.5 µM; THP-1 LPS/ATP IL-1B secretion, AlphaLISA, 16 h; active compounds read low; 4.7% of 360,000 active; in the data active = activity change below about -50%; inconclusive = mostly about -30% to -49%; note: % is set by controls: 0 for no effect and ±100 for the full control effect
#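 THP-1 cells pretreated 1 hr with compounds (up to 57.5 uM final), then stimulated with LPS (250 ng/mL final) plus ATP (1.25 mM final); secreted IL-1B measured by AlphaLISA after 16 hr, decreased signal indicating inhibition.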
# BCR signal inh – chronic active BCR signaling inhibition; ABC-DLBCL IkBa-CBG/CBR reporter, luminescence ratio, 4 h; Potency, µM (top dose mostly 46.1 µM), for the others: at the top dose activity change, negative = inhibition, usual class: inhibitors; 0.05% of 340,000 active; AID 493014; active = well fitted inhibition curve with a large enough effect in the signal ratio, with a control signal flat, not every such curve was filed as active; inconclusive = small, poorly fitted or top-dose-only effect, or effect the other way, or a change in a side signal; the % refers to the signal ratio;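 note: potency is the fitted concentration of half-maximal effect; plate controls were basal doxycycline-induced cells for no effect and cells given 10 µM MG132 for full effect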
#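 TMD8 ABC-DLBCL cells carrying doxycycline-inducible green luciferase fused to IkappaBalpha plus unfused red luciferase were exposed to compounds (up to 46 uM) for 4 hrs at 37C. Activity came from the overlap-corrected green/red luminescence ratio.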
# Starred values were filed as active, the others as inactive; ? = inconclusive; · = not tested or not shown; [ ] = another dose, or the depositor's remark. Rows were chosen to be rich in hits. Some 19% of all compounds tested hit in one or more screens of this group. Unless noted, calls come from the whole dose curve; as a rule, active = well fitted curve in the direction sought with a large enough effect; inconclusive = small, poorly fitted or top-dose-only effect, or another doubt; inactive = no such curve, though single readings can be large; an effect the other way counts as inactive or inconclusive.
SMILES,DT40 TDP1 no CPT,TDP1 cell CPT,SW480 rereplic,MCF10A rereplic,IL1B secr inh,BCR signal inh
O=c1cc(-c2ccccc2)n2c(SCc3ccc([N+](=O)[O-])cc3)nnc2[nH]1,-18%,-118%,·,·,·,-2%
CCCNC(=O)CSc1nnc(NC(=O)C2CC(=O)N(c3ccccc3OC)C2)s1 (centres undefined),3%,-11%,·,·,24,·
O=C(c1ccc2nc(-c3ccccc3)c(-c3ccccc3)nc2c1)N1CCCCC1,16µM*,?,-18%,?,?,2%
CC(CC(=O)NNC(=O)c1ccncc1)c1ccccc1 (centres undefined),-2%,29%,-337%,0%,16,-3%
Cc1ccccc1CN1CCc2c(OCC(=O)N3CCCc4ccccc43)cccc2C1=O,18µM*,18µM*,15%,?,?,?
C=CS(=O)(=O)N(Cc1ccccc1Br)[C@H](CO)Cc1ccccc1,7.1µM*,7.9µM*,?,16µM*,-108*,·
COc1cc(CNC(=O)c2ccc3nc(CCc4ccccc4)oc3c2)cc(OC)c1OC,21µM*,21µM*,·,·,·,·
Cc1ccc(S(=O)(=O)N2[C@H](CC(=O)c3ccc(F)cc3)OC[C@@H]2C)cc1,?,?,·,·,16,·
CCn1c(O)c(C=Nc2ccccc2)sc1=O,1%,-7%,26%,?,-12,-13%
O=C(CSc1ncccn1)Nc1ccc2c(c1)CCC2,-6%,-13%,-4%,1%,16,1%
CCN1CCc2c(sc(NC(=O)C3CCCCC3)c2C(=O)OC)C1,?,26µM*,-5%,-1%,-8,0%
Oc1c(Cl)cc(Cl)c2cccnc12,8.2µM*,18µM*,3.8µM*,6.7µM*,126,?
NC(=O)c1ccc(NC(=O)CNc2cc(S(=O)(=O)N3CCOCC3)ccc2N2CCCC2)cc1,?,-22%,-5%,4%,-5,·
COc1ccc(S(=O)(=O)N2CCN(C(=O)CCNC(=O)c3ccccc3Cl)CC2)cc1,-24%,-15%,0%,3%,-3,0%
CS(=O)(=O)c1ccc(Cn2c3c(c4cc(F)cc(F)c42)CCC[C@H]3CC(=O)O)cc1,-7%,14%,·,·,·,·
CCCOC(=O)c1c(-c2ccccc2)c(-c2ccccc2)nn(C)c1=O,15µM*,21µM*,·,·,·,·
Cc1cc(C)cc(NC(=O)C2CCN(S(=O)(=O)c3cccc(-c4noc(C)n4)c3)CC2)c1,21µM*,16µM*,·,·,·,12%
CCOC(=O)N1CCC(NC(=O)c2ccc3c(c2)N=C(C)c2c(C)ccc(C)c2S3)CC1,1.2µM*,2.1µM*,7.3µM*,23%,14,?
CN(C(=O)c1ccco1)c1nc(-c2ccc(F)cc2)cs1,-15%,9%,7%,-1%,-17,?
O=C(NNC(=O)C12CC3CC(CC(C3)C1)C2)c1ccccn1,5.2µM*,4.1µM*,?,?,-97*,?
CCOC(=O)N1CCN(C(=O)Cc2ccc(Cl)cc2)CC1,-12%,0%,-4%,-5%,3,1%
CCn1c(=O)c2cc(C(=O)NCCC(C)C)sc2c2ccccc21,?,-47%,29%,11%,?,?
CCc1ccc(C(C(=O)NC2CCCCC2)N(C(=O)c2csnn2)C2CC2)cc1 (centres undefined),?,16µM*,11%,18%,1,?
CC(C)C(=O)Nc1ccc(Nc2ccccc2)cc1,10µM*,12µM*,1%,12%,-10,?
Cc1ccc(Nc2nc(N)nc(CN3CCN(Cc4ccc5c(c4)OCO5)CC3)n2)cc1Cl,?,?,16%,?,?,?
SMILES,DT40 TDP1 no CPT,TDP1 cell CPT,SW480 rereplic,MCF10A rereplic,IL1B secr inh,BCR signal inh
CCN(c1cccc(C)c1)S(=O)(=O)c1cc2c3c(c1)CCC(=O)N3CCC2,?,?,-89%,?,-2,4%
O=C(Nc1ccc2c(c1)OCO2)c1cc(C2CCCN(C(=O)CCc3ccccc3)C2)on1 (centres undefined),?,21µM*,·,·,-3,·
OC(CNCCc1ccc(C(F)(F)F)cc1)COC(c1ccccc1)c1ccccc1 (centres undefined),?,18µM*,?,?,-69*,?
Cc1cccc(NC(=O)C(C)Sc2nc3nc(C)cc(C)n3n2)c1 (centres undefined),-26%,-19%,-2%,-1%,8,0%
Cc1cc(C)n(-c2nc3c(c(=O)[nH]c(=O)n3C)n2CC(O)COc2ccc(Cl)cc2Cl)n1 (centres undefined),5.8µM*,6.5µM*,?,?,116,-4%
O=C(NC(c1ccc(-c2ccccc2)cc1)c1cnccn1)C1CCN(Cc2ccc(Cl)c(Cl)c2)CC1 (centres undefined),?,?,·,·,-21,·
O=c1c(-c2cccs2)nc2cnc(N3CCNCC3)nc2n1C1CC1,21µM*,?,·,·,·,·
CC(C)[C@H](NC(=O)c1ccccc1F)C(=O)Nc1ccc(F)c(F)c1,-12%,5%,0%,-13%,24,-7%
Clc1cccc(-n2ncc3c(NC4CCCCC4)ncnc32)c1,18µM*,?,·,·,·,?
Cc1cc2[nH]c3ccccc3c2c(C)n1,16µM*,?,9%,?,-94*,?
COC(=O)c1ccc(NC(=O)c2ccc(NS(=O)(=O)c3cccc4cccnc34)cc2)cc1,-24%,-22%,?,15%,2,-18%
O=C(CSc1nnc(-c2ccc(F)cc2)c2ccccc12)Nc1c(F)cccc1F,?,?,14%,4%,-5,?
CCC(C)(C)NC(=O)C(c1ccccn1)N(C(=O)c1csnn1)C1CCCCC1 (centres undefined),?,18%,4%,7.3µM*,-14,11%
Cc1csc2ncnc(N3CCN(S(=O)(=O)c4cccc(C(F)(F)F)c4)CC3)c12,3.7µM*,9.2µM*,0%,4%,0,0%
C(=C1c2ccccc2-c2ccccc21)c1ccccn1,13µM*,?,?,?,-8,·
CCOc1ccc(/C=C/c2nc(C#N)c(Nc3ccc(OCC)cc3)o2)cc1,23µM*,23µM*,·,·,·,·
c1csc(CNc2ncnc3sccc23)c1,5.2µM*,5.2µM*,7%,17%,-8,·

# Assay outcomes from PubChem.
